Rows were chosen to be rich in hits. Some 2.3% of all compounds tested hit in one or more screens of this group.
POLI inh: qHTS for Inhibitors of Polymerase Iota; DNA polymerase iota (Homo sapiens), Q9UNA4; Pol iota fluorescent replication assay, 10 min; Potency, µM (doses to about 115 µM), without a hit: top-dose activity, negative = inhibition, most hits filed as inhibitors; 390,000 compounds, 1% hits; AID 588590, 2011
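Fluorescent replication assay read twice, at 0 min and 10 min after adding 50 nM (final) substrate. Enzyme (10 nM) and compounds were first incubated 15 min at room temperature; enzyme-free buffer wells were negative controls.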
POLB inh: qHTS Assay for Inhibitors of DNA Polymerase Beta; 340,000 compounds, 1.3% hits; Pol beta primer extension/strand displacement, fluorescence kinetic; Potency, µM (top dose mostly 114 µM), for inactives: at the highest dose activity change, negative = inhibition, usual class: inhibitors; AID 485314, 2010; P06746; further: on the % scale 0 is the no-effect control and ±100 the full control effect
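10 nM enzyme + cpd, 15 min RT; start with substrate 50 nM final; read 0 min and after 10 min RT. Corrected, normalized data; 4-parameter Hill curve fit.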
Pol eta inh: qHTS for Inhibitors of Polymerase Eta; AID 588591, 2011; Potency, µM (highest dose often 114 µM), inactives show top-dose activity change, negative = inhibition, usual class: inhibitors; 390,000 compounds, 1.2% hits; DNA polymerase eta (Homo sapiens), Q9Y253; recombinant Pol eta, fluorescent DNA replication assay; further: on the % scale 0 is the no-effect control and ±100 the full control effect
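Pol eta at 10 nM preincubated with compounds 15 min at room temperature; reaction started with fluorescent substrate (50 nM final) and read kinetically at 0 and 10 min.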
WRN inhibitor: qHTS for Inhibitors of WRN Helicase | 360,000 compounds, 0.46% hits | Bifunctional 3'-5' exonuclease/ATP-dependent helicase WRN (Homo sapiens), Q14191 | AID 651768, 2012 | Potency, µM (top dose mostly 114 µM), for inactives: at the highest dose activity change, negative = inhibition, usual class: inhibitors | WRN helicase unwinding, fluorescent forked duplex, kinetic; further: on the % scale 0 is the no-effect control and ±100 the full control effect; nearly all actives have a fitted effect of over 55% in size
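Kinetic red-fluorescence monitoring (525/598 nm) tracks WRN helicase activity after 100 nM fluorophore-quencher forked duplex and 2 mM ATP are added to 20 nM enzyme pretreated 15 min at room temperature with compound.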
POLK inh: qHTS for Inhibitors of Polymerase Kappa. DNA polymerase kappa (Homo sapiens), Q9UBT6. purified Pol kappa, fluorescent DNA synthesis assay, 10 min. Potency, µM (top dose mostly 107 µM), without a hit: at the top dose activity, negative = inhibition, hits mostly inhibitors. 400,000 compounds, 0.53% hits. AID 588579, 2011; further: on the % scale 0 is the no-effect control and ±100 the full control effect
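Kinetic fluorescence readout at 0 and 10 min followed reaction start with substrate at 50 nM final. Beforehand, enzyme (10 nM Pol kappa) stood 15 min with compound at room temperature; buffer-only wells were negative controls.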
The depositor's hits bear a star; u = inconclusive; x = no result given; ! = not active in a repeat; [ ] = another dose, or the depositor's remark. The call rests on the fitted dose curve; in most records, active means well fitted curve in the direction sought with a large enough effect; inconclusive means small, poorly fitted or top-dose-only effect, or another doubt; inactive means no such curve, though single readings can be large; an effect the other way counts as inactive or inconclusive. Potency means the concentration at half of the fitted maximal effect.

SMILES	POLI inh	POLB inh	Pol eta inh	WRN inhibitor	POLK inh
COc1cccc(NC(=O)CSc2nc(=O)[nH]c3c2CCCC3)c1	11.0%	-1.2%	-6.3%	x	-9.6%[60.1 µM]
C=CCCn1c(Cl)c(C#N)sc1=O	22.1%	x	x	x	-0.4%
Cc1cccc(NC(=O)N2CCC(CN3CCCCCC3)CC2)c1C	2.1%	3.6%	-13.7%	x	-8.2%
COCCNc1nc(-c2cccc(NS(C)(=O)=O)c2)nc2ccccc12	x	x	x	x	25.1µM*
COc1cc2cc(Oc3ccc4ccc(=O)oc4c3)c(=O)oc2cc1O[C@@H]1O[C@H](CO)[C@@H](O)[C@H](O)[C@H]1O	50.1µM*	x	8.91µM*	u	44.7µM*
CN(C)c1ccc(/C=C/c2ccc3ccccc3n2)cc1	17.8%	-8.6%	-8.0%	6.0%	-1.9%
CCN(CC)c1ccc(C=C2SC(=S)NC2=O)cc1	u	x	u	50.1µM*	u
NC(=O)CSc1nnc(NC(=O)C2CC(=O)N(c3ccc(F)cc3)C2)s1 (stereo unspecified)	5.9%	0.7%	50.1µM*	-5.5%[11.6 µM]	-4.9%
O=C1C(=O)C(c2cc(O)c(O)c(O)c2)Oc2cc(O)cc(O)c21 (stereo unspecified)	1.41µM*	x	x	x	1.26µM*
N#Cc1c2c(c(Cl)n3c1nc1ccccc13)CCCC2	-13.9%	x	x	x	3.9%
O=[N+]([O-])c1cccc(CNC2CCCCCC2)c1	121.7%	28.2µM*	-10.7%	9.9%	0.0%
COc1cccc(NC(=O)c2ccccc2OCC(=O)Nc2ccc(Br)cc2)c1	4.2%	x	x	x	-3.0%
CC(=O)c1ccc2c3c(cccc13)C(=O)N(CCc1ccccc1)C2=O	u	31.6µM*	28.2µM*	-4.6%[11.6 µM]	u
O=c1cc(-c2ccccc2)n2c(SCc3ccc(Br)cc3)nnc2[nH]1	-12.8%	-19.8%	-6.6%	x	-14.8%[60.1 µM]
O=C1C=CC(=O)N1c1ccc(OC(F)F)cc1	0.4%	-0.5%	-12.5%	31.6µM*	-3.1%
O=C(C[N+]12CCCc3cccc(c31)CCC2)c1ccc(Cl)c2ccccc12	29.2%	x	x	x	-13.0%
Cc1ccc(-c2cc[n+](Cc3ccccc3)cc2)cc1	121.4%	-24.4%	-7.3%	4.1%	-1.1%
Cc1ccnc2ccc3ccccc3c12	u	x	x	x	-29.3%
CC1C=CC=CC=CC=CC=CC=CC=CC(OC2OC(C)C(O)C(N)C2O)CC2OC(O)(CC(O)CC(O)C(O)CCC(O)CC(O)CC(=O)OC(C)C(C)C1O)CC(O)C2C(=O)O (stereo unspecified)	1.26µM*	x	0.891µM*	17.8µM*	17.8µM*
CN(C)c1ccc(-c2nnc(SCC(=O)NCc3ccco3)n2C)cc1	-25.7%	x	x	x	-16.2%
Cc1ccc(S(=O)(=O)N2CCN(C(=O)c3ccccc3)CC2)cc1	-1.5%	-7.5%	-5.0%	0.9%	-13.0%
CCOC(=O)CNC(=O)c1cc2c(=O)n3cccc(C)c3nc2n1C	33.5%	70.8µM*	-4.5%	x	-20.0%
COc1ccccc1Nc1nnc(SCC(=O)N2CCCC2=O)s1	26.5%	7.7%	-2.3%	-1.0%	5.5%
CN(CC(=O)NC(=O)NCc1ccccc1)CC(=O)Nc1ccc(Cl)c(C(F)(F)F)c1	89.1µM*	x	-11.2%	-6.9%[11.6 µM]	-27.8%
COc1ccc2c(COC(=O)CC3Sc4ccccc4NC3=O)cc(=O)oc2c1 (stereo unspecified)	u	35.5µM*	20µM*	-12.8%[11.6 µM]	-22.7%
SMILES	POLI inh	POLB inh	Pol eta inh	WRN inhibitor	POLK inh
CC(=O)OCCNc1cc(SCc2ccco2)c2nonc2c1[N+](=O)[O-]	17.8µM*	u	u	u	79.4µM*
Cc1ccc(NCCC(=O)c2ccc(Cl)cc2)cc1C	100µM*	24.7%	1.6%	7.4%	1.9%
CC(C)C[C@@H](CNCC(=O)[C@H](Cc1c[nH]c2ccccc12)NC(=O)c1[nH]cnc1C(=O)N[C@@H](C)CN)NC(=O)c1nc[nH]c1C(=O)N[C@@H](CC(=O)O)C(=O)O	u	x	-15.1%	-8.0%	-13.6%
CN(Cc1ccccc1)c1ccc(/C=C/c2nc3ccccc3s2)cc1	89.1µM*	x	x	x	25.1µM*
COc1ccc(CNc2ncnc3nc[nH]c23)cc1	u	x	x	x	-32.4%
Cc1cc(C)cc(Nc2cc(C(=O)NC3CCC(C)CC3)c3ccccc3n2)c1 (stereo unspecified)	-8.2%	-27.0%	89.1µM*	x	-26.7%
NC(CSC(c1ccccc1)(c1ccccc1)c1cccc2ccccc12)C(=O)O (stereo unspecified)	u	x	20µM*	u	u
CCc1cccc(NC(=O)C2CCCN(S(=O)(=O)c3cccs3)C2)c1 (stereo unspecified)	79.4µM*!	37.5%	-16.1%	-7.7%	-28.6%
CC(=O)Nc1ccc(SCC(c2ccccc2)N2CCN(C)CCC2=O)cc1 (stereo unspecified)	35.5%	x	x	x	-15.9%
CCn1cc(C(=O)NCC(C)C)c(=O)c2cc(F)c(N3CCN(C)CC3)cc21	122.6%	2.1%	-21.3%	-16.4%	-1.1%
COc1ccc(-n2c(=O)c3c4c(sc3n(CC(=O)N3CCCCC3C)c2=O)CCC4)c(OC)c1 (stereo unspecified)	-9.5%	-18.2%	-13.5%	x	-7.6%
Cc1ccc2c(CC(=O)NNC(=O)c3ccccc3O)coc2c1	44.7µM*	x	u	-8.3%[11.6 µM]	-38.9%
COc1cccc(N2CC(C(=O)Nc3nnc(SCc4cccnc4)s3)CC2=O)c1 (stereo unspecified)	u	25.1µM*	u	-23.2%	-7.9%
Cc1sc(NC(=O)Cc2ccc3c(c2)OCO3)nc1-c1ccc2c(c1)CCN2C(=O)c1cccc(F)c1	18.7%	2.6%	0.5%	4.1%	-3.2%
Cc1ccc2cc3c(N)c4c(C)ccc(C)c4nc3nc2c1	u	25.1µM*	u	-23.0%	-33.3%
C=C[C@H](CC(C)C)N(Cc1ccccc1)S(=O)(=O)N(Cc1ccccc1)[C@H](C=C)CC(C)C	22.2%	x	x	x	-21.1%
Cc1cc(-c2csc(N)n2)c(C)n1Cc1ccco1	u	-1.4%	1.1%	-10.5%	10µM*
OC[C@H]1OC(O)[C@@H](O)[C@@H](O)[C@H]1O (stereo partly specified)	x	x	x	x	-6.5%[60.1 µM]
CN(CC(=O)Nc1ccccc1Cl)C(=O)COC(=O)c1ccc([N+](=O)[O-])s1	u	x	79.4µM*	30.7%	-13.4%
Nc1ncnc2c1ncn2[C@@H]1O[C@H](C(=O)N2CCN(CC(=O)Nc3cccc4c3CNC4=O)CC2)[C@@H](O)[C@H]1O	x	x	x	x	-4.2%[60.1 µM]
CC(=O)N1c2ccc(S(=O)(=O)NCC3CCC(C(=O)NC4CCC(C)CC4)CC3)cc2CC1C (stereo unspecified)	8.7%	1.8%	-2.1%	3.1%	-2.7%
CCCCOCC(O)Cn1c(C)nc2ccccc21 (stereo unspecified)	14.3%	6.7%	8.8%	-4.4%	-7.7%
Cc1ccc(CN(C(=O)c2ccc(F)cc2)c2ccccn2)o1	14.7%	2.0%	-15.1%	x	-22.9%
CC(=O)Nc1ccc2nc(NC(=O)COc3ccc([N+](=O)[O-])cc3)sc2c1	56.2%	4.5%	11.6%	12.0%	-9.8%
O=C(O)CCCCCN1C(=O)/C(=C\c2ccc(-c3ccc(Cl)cc3)o2)SC1=S	35.5µM*	u	u	-8.8%[11.6 µM]	79.4µM*
NC(=O)SCC(=O)Nc1ccc(Cl)c(Cl)c1	u	20.9%	-5.3%	u	-14.0%
CC(C)C[C@@H](CNCC(=O)[C@H](Cc1c[nH]c2ccccc12)NC(=O)c1[nH]cnc1C(=O)N[C@H](CN)CC(C)C)NC(=O)c1nc[nH]c1C(=O)N[C@@H](CC(=O)O)C(=O)O	u	x	50.1µM*	-10.8%	u
NS(=O)(=O)c1ccc(CCNC(=O)CSc2ccc([N+](=O)[O-])cc2)cc1	58.5%	32.8%	-21.2%	2.2%	-0.8%
N=c1c(C(=O)NCc2ccccc2)cc2c(=O)n3ccccc3nc2n1Cc1ccco1	4.1%	u	u	-5.7%	-2.3%

Screening data: PubChem, National Center for Advancing Translational Sciences (NCATS)
